Myeloid diff 2: myeloid differentiation induction | ER-HoxA9 myeloid progenitors, lysozyme-GFP differentiation, flow cytometry | calls only at 10 µM | actives 1% (n = 360,000) | AID 624256;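 active means normalized GFP-positive differentiation at or above the plate's own cutoff, the solvent-only control mean plus 3 SD; inconclusive means no clear call, values can overlap the other calls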;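 further: cells exposed to compound for four days before flow analysis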
NPR2 activator: GC-B (human) receptor activation | P20594 | HEK293-GC-B cells, CNP EC30, cGMP TR-FRET; 0% at EC30 CNP, 100% saturating CNP | activation, % at 10 µM | actives 0.11% (n = 370,000) | AID 1920062;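 active means activation at 10 µM reaching about 35% in either raw or pattern-adjusted values, limit read from the data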
Granule exo inh: lytic granule exocytosis inhibition; TALL-104 LAMP-1 surface exposure, flow cytometry; cells stimulated with thapsigargin and PMA; inhibition, % at 10 µM; actives 0.66% (n = 360,000); AID 651702;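 active means inhibition above about 55%, limit read from the data; inconclusive means no clear call, values can overlap the other calls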
NPR1 activator: GC-A (human) enzyme activation | P16066 | actives 0.14% (n = 370,000) | HEK293 GC-A cells, cGMP TR-FRET, EC30 ANP; 0% at EC30 ANP, 100% saturating ANP | activation, % at 10 µM; in the data active means activation above about 40%
* hit, by the source's call; i = inactive; ? = inconclusive; . = no result shown; + = active, no number. Shown are actives, neighbours in structure and some others; about 1.8% of the full set was active somewhere.

SMILES | Myeloid diff 2 | NPR2 activator | Granule exo inh | NPR1 activator
C[C@H](CO)N1C[C@H](C)[C@@H](CN(C)C(=O)Nc2ccc(C(F)(F)F)cc2)Oc2ccc(NS(=O)(=O)c3ccccc3)cc2C1=O | i | 82* | 4 | 3
O=C1C2C3C=CC(C3=C3CCCCC3)C2C(=O)N1c1ccccc1 (centres undefined) | i | 9 | 80* | 7
CNC(=O)NC(=O)CSc1nc(-c2cccs2)c(C#N)c(=O)[nH]1 | i | 23 | 0 | 45*
Cc1ncc([N+](=O)[O-])n1CC(=O)N/N=C/c1ccc(F)cc1 | + | -2 | -2 | 4
CCN(CC)c1nc2cc(OC)ccc2cc1C#N | + | 0 | -2 | 0
CCOc1ccc(CCNC(=O)c2cc(-c3ccccc3)c(N3CCOCC3)s2)cc1OC | . | 11 | . | -2
CSc1ccc(CN(C)C(=O)c2cc(=O)c3ccccc3o2)cc1 | + | 4 | 17 | -3
C/C(C=NNC(=O)CSc1nc2ccccc2n1C)=C\c1ccccc1 | . | 5 | . | -4
COc1ccc(-c2[nH]ncc2CN2CCN(C(=O)c3cccs3)CC2)c(F)c1 | + | 0 | -7 | -4
CC(=O)c1ccc(C(=O)N2CCCC(CCC(=O)N(C)CCc3ccccn3)C2)s1 (centres undefined) | + | -4 | -2 | -2
Cn1c(=O)c2cc(NC(=O)CCc3cccnc3)ccc2n1Cc1ccc(F)cc1 | i | 4 | 17 | 4
Oc1ccc(-c2[nH]ncc2-c2ccc(Cl)cc2)c(O)c1 | i | -3 | 5 | 49*
CCCCNC(=O)CCC(=O)Nc1ccc2nc(N3CCCCC3)cc(C)c2c1 | + | -1 | 3 | 10
COC(=O)CCC1NC(=O)C(Cc2c[nH]c3ccccc23)NC(=O)C2CC(=O)OC(C)C(NC(=O)C(C)NC(=O)C3CCCN3C(=O)C3CCCN3C(=O)C(C)NC(C)=O)C(=O)NC(CC(C)C)C(=O)NC(CCCCNC(=O)CCC(C(=O)NC(Cc3ccc(O)cc3)C(=O)O)NC1=O)C(=O)NC(Cc1c[nH]c3ccccc13)C(=O)N1CCCC1C(=O)NC(CO)C(=O)N2 (centres undefined) | . | -2 | . | 1
CC(C)c1cc(CN2CCN(C3CCCC3)C(CCO)C2)[nH]n1 (centres undefined) | i | 4 | -5 | -2
O=c1c2ccccc2sn1-c1nccs1 | i | 13 | 85* | 8
Cn1c(/C(C#N)=C/c2ccc(-c3ccc(S(N)(=O)=O)cc3)o2)nc2ccccc21 | + | 2 | 8 | 0
O=C(O)c1ccccc1-c1ccc(/C=c2\sc3nc4cc(Br)cnc4n3c2=O)o1 | i | . | -8 | .
COC(=O)C1=C(C)N(Cc2ccc(C(F)(F)F)cc2)C(=NCc2ccc(OC)cc2)NC1c1ccccc1C(F)(F)F (centres undefined) | . | -2 | . | -7
CCCC[C@H]1C2CC(OC(=O)Nc3ccc(C)cc3)C(C2)[C@H]2CCCCN21 (some centres undefined) | . | 3 | . | 1
CC(C)(C)NC[C@@H](O)COc1cccc2c1CCCC2=O | i | 7 | 0 | 2
O=S(=O)(NCCN1CCOCC1)c1ccc2ccccc2c1 | i | -1 | -3 | 2
Cc1ccc2c(c1)C(=O)N1[C@H]3c4cc(C)ccc4OC[C@@H]3[C@H](c3ccccc3)[C@]1(C)C(=O)N2 | + | 3 | -5 | -2
COc1ccc(-c2csc(/C(C#N)=C\c3ccc(O)c([N+](=O)[O-])c3)n2)cc1OC | i | 10 | 93* | 6
O=C1NC(Cc2ccc(O)cc2)c2nc3cc(F)ccc3c(=O)n2-c2cc3ccccc3cc21 (centres undefined) | i | 21 | 2 | 1
SMILES | Myeloid diff 2 | NPR2 activator | Granule exo inh | NPR1 activator
CC(C)C[C@H]1COc2cc(N3CCCC3)ccc2S(=O)(=O)N1C | . | -4 | . | 2
Cc1ccc(OCCC(=O)OCC(=O)Nc2cc(S(=O)(=O)N(C)C)ccc2C)cc1 | + | -3 | 1 | 1
O=C(CCN1CCC(c2ccccc2)C1)c1ccccc1 (centres undefined) | i | -2 | -1 | 59*
COc1ccc(NC(=O)/C(Cl)=C(/Cl)S(=O)(=O)Cc2ccccc2)cn1 | ? | 2 | 100* | 7
O=C1CN(C(=O)COC(=O)CCS(=O)(=O)c2ccccc2Cl)c2ccccc2N1 | i | -2 | -1 | -4
Cc1cccc(NC(=O)Cn2nnc(-c3ccccc3F)n2)c1C | . | 3 | . | 5
Cc1cccc(Oc2nc3ccccn3c(=O)c2/C=C(\C#N)C(=O)NC2CCS(=O)(=O)C2)c1C (centres undefined) | i | -1 | 68* | 5
